# Laboratory results: PubChem BioAssay (NCI)
# This is part of a sample that, as a whole, favours compounds with a hit. Of some 79,000 tested, about 15% had one in any assay. Unmarked numbers belong to inactive results. Active and inactive are the calls of the source. Rule as the data show it: active = growth inhibition above about 70%; inactive = the rest.
# What was measured:
# [1] = NCI Yeast Anticancer Drug Screen. Data for the rad50 strain (AID 155);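 also: 0% = growth of vehicle-only cultures of the same strain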; conditions: S. cerevisiae rad50 strain growth inhibition, active compounds read high
# In short: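 Inhibition values express reduced yeast growth in compound-treated cultures relative to vehicle-treated controls.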
# [2] = NCI Yeast Anticancer Drug Screen. Data for the mec2-1 strain (AID 157); conditions: S. cerevisiae mec2-1 strain, active compounds read high
# In short: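 Strain: mec2-1 (DNA repair/cell cycle alteration). Compound exposure, then growth measured; inhibition expressed relative to vehicle.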
# [3] = NCI Yeast Anticancer Drug Screen. Data for the sgs1 mgt1 strain (AID 161);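 also: 0% = growth of cultures given vehicle only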; conditions: S. cerevisiae sgs1 mgt1 strain, active compounds read high
# In short: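 Read-out: growth inhibition vs vehicle controls. Cells: mutant yeast strain deficient in DNA damage repair.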
# [4] = NCI Yeast Anticancer Drug Screen. Data for the cln2 rad14 strain (AID 165);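 also: 0% = growth equal to vehicle treated cultures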; conditions: S. cerevisiae cln2 rad14 strain, active compounds read high
# In short: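 Compounds are applied to the cln2 rad14 yeast strain, and growth is then compared with that of vehicle-treated cultures to give inhibition.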
# [5] = NCI Yeast Anticancer Drug Screen. Data for the bub3 strain (AID 167); conditions: S. cerevisiae bub3 mutant strain, active compounds read high
# In short: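 Steps: expose the mutant yeast strain to compound; grow alongside vehicle-treated cultures; measure growth; express inhibition against the vehicle cultures.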
# [6] = NCI Yeast Anticancer Drug Screen. Data for the mlh1 rad18 strain (AID 175); conditions: S. cerevisiae mlh1 rad18 strain growth inhibition, active compounds read high
# In short: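 Read-out is yeast growth inhibition, calculated against vehicle-only controls. The compound was applied to a strain engineered with DNA damage repair alterations.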
# [7] = at 5.0 µM (retest, dose inferred, filed as 0.5)
# [8] = at 50.0 µM (retest, dose inferred, filed as 5.0)
Compound,"growth inhibition [1, 7] [%]","growth inhibition [1, 8]",growth inhibition ([1]; at 50.0 µM),"growth inhibition [2, 7] [%]","growth inhibition [2, 8]",growth inhibition ([2]; at 50.0 µM),"growth inhibition [3, 7] [%]","growth inhibition [3, 8]",growth inhibition ([3]; at 50.0 µM),"growth inhibition [4, 7] [%]","growth inhibition [4, 8]",growth inhibition ([4]; at 50.0 µM),"growth inhibition [5, 7] [%]","growth inhibition [5, 8]",growth inhibition ([5]; at 50.0 µM),"growth inhibition [6, 7] [%]","growth inhibition [6, 8]",growth inhibition ([6]; at 50.0 µM)
CC1OC(OC2C(OC3CCC4(C)C(CCC5(C)C4CC=C4C6CC(C)(C)CCC6(CO)C(O)CC45C)C3(C)C)OC(C(=O)O)C(OC3OC(COC4OC(CO)C(O)C(O)C4O)C(O)C(O)C3O)C2O)C(O)C(O)C1O (configuration not stated),-21,99% (active),92.7% (active),-22,100% (active),94.2% (active),-14,98% (active),94.4% (active),15,99% (active),92.5% (active),-9,99% (active),93.4% (active),9,99% (active),93.5% (active)
O=[N+]([O-])c1cc(I)c(O)c(/C=N/NS(=O)(=O)c2ccc(Cl)cc2)c1,-3,11%,88.5% (active),-8,1%,75.1% (active),-1,17%,77.7% (active),-9,-1%,62.2%,-6,-1%,72% (active),-2,4%,91.8% (active)
CCOC1Oc2ccccc2-c2nc(SC)ncc21 (configuration not stated),23,20%,75.4% (active),14,20%,19.9%,18,21%,36.6%,26,18%,15.9%,28,55%,47.6%,17,19%,43.9%
C1CCC(OC2CCCCO2)OC1 (configuration not stated),-2,76% (active),70.3% (active),-22,36%,21.2%,-11,56%,62.1%,-2,66%,65.2%,-8,71% (active),77.3% (active),-9,92% (active),66%
Cc1c(C2CC(=O)NC2=O)c2ccccc2n1C (configuration not stated),3,3%,6.55%,-1,0%,6.25%,-1,-1%,-13.8%,-4,-5%,69%,4,3%,-20.6%,2,3%,7.8%
O=C1C=CC(=O)c2c1oc1ccccc21,14,98% (active),60.7%,6,99% (active),19%,13,99% (active),16.2%,13,79% (active),48.5%,30,98% (active),36%,23,98% (active),57.8%
CCCN=Cc1cnc(C#N)c(N)n1,4,4%,19%,4,0%,-3.9%,-1,4%,4.6%,1,1%,71.5% (active),-2,-1%,17.3%,11,2%,32.5%
CC(C(O)c1ccccc1)[N+](=O)[O-] (configuration not stated),67,96% (active),97% (active),8,41%,29.2%,6,53%,55.1%,3,63%,28.1%,1,78% (active),39.6%,7,74% (active),38.5%
CC(/C=C/c1cccs1)=N\C(=S)NC(N)=S,-1,0%,3.7%,10,32%,28.4%,1,12%,26.7%,-1,-4%,2.05%,1,52%,77.8% (active),-5,12%,25.9%
